The record followed here is PubChem BioAssay (Tox21).

Assay [1] in a line: Caspase-3/7 induction in HepG2 cells by small molecules, qHTS assay (AID 1346978). Further: nearly all actives have a fitted effect of over 15% in size. Summed up:
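Wild-type HepG2 cells (2,000/well) were settled 5 h at 37 C, 5% CO2, then exposed to compounds in DMSO for 17 h. Caspase-3/7 activity was read by luminescence 30 min after adding Caspase-Glo 3/7 reagent at room temperature.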

Assay [2] is described as follows: Caspase-3/7 induction in CHO-K1 cells by small molecules, qHTS cell viability counter screen (AID 1346979). Further: nearly all actives have a fitted effect of over 35% in size. Summed up:
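To flag cytotoxic compounds, treated CHO-K1 wild-type cells were given CellTiter-Fluor at 16hr and read fluorescently after 1hr at 37C; the caspase-3/7 luminescence was measured in these same wells.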
(In general: qHTS replaces the single test concentration by a dilution series.)

The nature of assay [3]: Caspase-3/7 induction in CHO-K1 cells by small molecules, qHTS assay (AID 1346980). Further: nearly all actives have a fitted effect of over 15% in size. Summed up:
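Wild-type cells were seeded at 1,500 per well and settled 5 hr at 37 C, 5% CO2, then exposed to DMSO-dissolved compounds for 17 hr. Caspase-Glo 3/7 reagent was added, and luminescence was read after 30min at room temperature.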

The nature of assay [4]: Caspase-3/7 induction in HepG2 cells by small molecules, qHTS cell viability counter screen (AID 1346981). Further: series mostly up to about 92 µM; nearly all actives have a fitted effect of over 30% in size. Summed up: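 Counter screen for cytotoxicity: HepG2 exposed 16 hr to compounds, then CellTiter-Fluor viability signal (fluorescence, 1 hr reagent incubation).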
Assay [5] concerns the target Nuclear receptor subfamily 1 group I member 2 (Homo sapiens) (UniProt O75469). The assay is described as follows: Human pregnane X receptor (PXR) small molecule agonists, qHTS assay (AID 1346982). Further: nearly all actives have a fitted effect of over 35% in size. Summed up:
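Luminescence (ONE-Glo, 30 min RT) after 24 hr compound exposure of PXR-Luc HepG2 cells; cells rested 5 hr post-plating in 5% charcoal-stripped FBS medium.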

Assay [6] addresses Acetylcholinesterase (Homo sapiens) (UniProt P22303). The assay is described as follows: Acetylcholinesterase (AChE) small molecule antagonists: colormetric cell-based qHTS assay (AID 1347395; calls by dose curve; further: nearly all actives have a fitted effect of over 30% in size). A digest of the protocol:
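Neuroblastoma line SH-SY5Y supplied the enzyme; cells were preincubated with compound for 30 min at 37 C and 5% CO2. Acetylthiocholine with DTNB was then added for 90 min at 37 C, and thiocholine was measured by colour.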

Assay [7] has the same target. The assay is described as follows: Acetylcholinesterase (AChE) small molecule antagonists: enzyme-based qHTS assay (AID 1347397; calls by dose curve; further: nearly all actives have a fitted effect of over 55% in size). To be noted: Potency: AChE enzyme activity inhibition; outcome: AChE enzyme activity inhibition. Summed up: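 Human recombinant acetylcholinesterase; substrate acetylthiocholine; thiocholine quantified with DTNB (colorimetric). Compound preincubation 30 min RT; reaction 10 min RT.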

The target is the same in assay [8]. The assay is described as follows: Acetylcholinesterase (AChE) small molecule antagonists: enzyme-based qHTS assay with human liver microsomes (AID 1347399; calls by dose curve; further: nearly all actives have a fitted effect of over 60% in size). The note with it: Potency: qHTS inhibition; outcome: qHTS inhibition. A digest of the protocol:
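Recombinant human AChE (50 mU/mL in the enzyme mix) and human liver microsomes (0.25 mg/mL final) were preincubated with compound and NADPH (0.25 mg/mL final) for 30 min at 37 C. Acetylthiocholine/DTNB was then added; thiocholine was read colorimetrically after 10 min at room temperature.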

The target in assay [9] is Cytochrome P450 2D6 (Homo sapiens) (UniProt P10635). Briefly: Cytochrome P450 Family 2 Subfamily D Member 6 (CYP2D6) small molecule antagonists: luciferase reporter qHTS assay (AID 1671196). Further: nearly all actives have a fitted effect of over 50% in size. Further: potency means the concentration at half of the fitted maximal effect. On activity change, negative = inhibition: series mostly up to about 120 µM. A digest of the protocol:
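Inhibition of CYP2D6 was gauged by loss of luminescence, since light produced tracks the luciferin generated from a proluciferin substrate. A 10 min room-temperature preincubation preceded 1 h NADPH-supported turnover.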
In general terms: In a reporter assay the amount or activity of a reporter protein is the signal.

Assay [10] addresses Cytochrome P450 2C19 (Homo sapiens) (UniProt P33261). Briefly: Cytochrome P450 Family 2 Subfamily C Member 19 (CYP2C19) small molecule antagonists: luciferase reporter qHTS assay (AID 1671197). Further: nearly all actives have a fitted effect of over 65% in size. Further: potency means the concentration at half of the fitted maximal effect. On activity change, negative = inhibition: series mostly up to about 120 µM. Summed up: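 Enzyme-substrate mix with proluciferin substrate (P450-Glo CYP2C19 system) preincubated with compounds 10 min at room temperature; NADPH regeneration solution added, 37C for 1 h; detection reagent stops reaction, luminescence read after 20 min. Ketoconazole positive control.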

The target of assay [11] is Cytochrome P450 2C9 (Homo sapiens) (UniProt P11712). The assay is described as follows: Cytochrome P450 Family 2 Subfamily C Member 9 (CYP2C9) small molecule antagonists: luciferase reporter qHTS assay (AID 1671198). Further: series mostly up to about 120 µM; nearly all actives have a fitted effect of over 50% in size. A digest of the protocol:
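CYP2C9 activity was measured with a P450-Glo proluciferin substrate. Enzyme–substrate mix was held with compound for 10 min at room temperature, then NADPH regeneration solution was added for 1 h at 37C. Luciferin product was read as luminescence.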

Assay [12] addresses Cytochrome P450 1A2 (Homo sapiens) (UniProt P05177). The assay is described as follows: Cytochrome P450 Family 1 Subfamily A Member 2 (CYP1A2) small molecule antagonists: luciferase reporter qHTS assay (AID 1671199). Further: nearly all actives have a fitted effect of over 50% in size. Further: potency means the concentration at half of the fitted maximal effect. On activity change, negative = inhibition: series mostly up to about 120 µM. A digest of the protocol: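 Signal from luciferin formed by CYP1A2 from a proluciferin substrate is read as luminescence, expressed in relative luminescence units. Compounds sit with enzyme 10 min, NADPH-driven reaction runs 1 h, all at room temperature.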

Assay [13] is described as follows: Human pregnane X receptor (PXR) small molecule agonists, qHTS cell viability counter screen (AID 1346977). Further: nearly all actives have a fitted effect of over 50% in size. A digest of the protocol: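 Readout is CellTiter-Fluor fluorescence from PXR-Luc HepG2 cells. Plated cells rested 5hr, then were treated with compounds for 24hr at 37C and 5% CO2, with reagent present during the last hour.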
Assay [14] concerns the target Acetylcholinesterase (Homo sapiens) (UniProt P22303). The assay is described as follows: Acetylcholinesterase (AChE) small molecule antagonists: fluorescence cell-based qHTS assay (AID 1347398; calls by dose curve; further: nearly all actives have a fitted effect of over 50% in size). The note with it: Potency: AChE activity; outcome: AChE activity. Summed up: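 Thiocholine generated from acetylthiocholine by SH-SY5Y cell AChE is detected with Thiolite Green (Ex/Em 490/520 nm) after 40 min at room temperature, following 30 min compound pretreatment at 37 C.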

Assay [15] deals with Cytochrome P450 3A4 (Homo sapiens) (UniProt P08684). The assay is described as follows: Cytochrome P450 Family 3 Subfamily A Member 4 (CYP3A4) small molecule antagonists: luciferase reporter qHTS assay (AID 1671201). A digest of the protocol: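 Setup: enzyme-substrate mix, compound pin transfer, 10 min RT. Reaction: NADPH regeneration solution, 1 h RT. Readout: detection reagent stops turnover, luminescence measured after 20 min, expressed in relative luminescence units.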
Chain of Cytochrome P450 3A4 (Homo sapiens) (P08684 whole entry, looked up): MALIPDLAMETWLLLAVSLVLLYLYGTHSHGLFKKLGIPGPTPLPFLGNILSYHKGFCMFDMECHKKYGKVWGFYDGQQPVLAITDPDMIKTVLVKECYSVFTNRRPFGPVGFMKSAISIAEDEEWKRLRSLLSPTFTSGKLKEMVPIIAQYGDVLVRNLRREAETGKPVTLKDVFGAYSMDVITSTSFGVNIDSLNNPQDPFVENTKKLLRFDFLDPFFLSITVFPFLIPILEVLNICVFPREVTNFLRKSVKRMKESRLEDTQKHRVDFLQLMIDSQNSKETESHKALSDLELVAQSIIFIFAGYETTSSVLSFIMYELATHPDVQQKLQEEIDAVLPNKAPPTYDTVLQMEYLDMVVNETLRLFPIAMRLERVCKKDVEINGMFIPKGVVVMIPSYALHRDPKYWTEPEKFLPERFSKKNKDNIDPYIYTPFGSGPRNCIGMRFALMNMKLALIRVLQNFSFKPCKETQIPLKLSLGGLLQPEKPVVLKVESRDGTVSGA

The target in assay [16] is Voltage-gated inwardly rectifying potassium channel KCNH2 (Homo sapiens) (UniProt Q12809). The assay is described as follows: Human Ether-a-go-go-Related Gene (hERG) channel small molecule antagonists: fluorescence cell-based qHTS assay (AID 1671200). Summed up:
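Measured: Tl+ flux via fluorescence (480/540 nm) in hERG-expressing U2OS cells after 1 h dye loading at room temperature.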
(In general: The hERG channel carries a current that helps repolarise heart muscle cells.)

The target of assay [17] is Nuclear receptor subfamily 1 group I member 2 (Rattus norvegicus) (UniProt Q9R1A7). The assay is described as follows: Rat pregnane X receptor (rPXR) activation by small molecules, qHTS assay (AID 1346983). Further: nearly all actives have a fitted effect of over 20% in size. To be noted: rPXR luciferase reporter cells, One-Glo luminescence, 24 h; active compounds read high. A digest of the protocol:
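Cell-based rPXR luciferase reporter assay, 2,000 cells per well, rested 5hr at 37 C before compound addition in DMSO, then 24 hr at 37 C. One-Glo reagent was added and luminescence read after 30 min at room temperature.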

For assay [18], the target named is Nuclear receptor subfamily 1 group I member 2 (Homo sapiens) (UniProt O75469). The assay is described as follows: Human pregnane X receptor (PXR) activation by small molecules, qHTS assay (AID 1346985). Further: nearly all actives have a fitted effect of over 40% in size. Summed up:
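DPX-2 cells (HepG2 co-transfected with a PXR response element and a CYP3A4-promoter luciferase construct) were seeded at 2,000 per well, rested 5 hr at 37C, then exposed to DMSO-dissolved compounds for 24 hr. Activation was read as luciferase luminescence.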

A number with no mark means an inactive call. Results filed as inconclusive are left out. The source made the active and inactive calls. Unless noted, the call rests on the fitted dose curve; in most records, active means well fitted curve in the direction sought with a large enough effect in the repeat runs; inconclusive means weak or mixed curves; inactive means no such curve, though single readings can be large; an effect the other way counts as inactive or inconclusive.
On the % scale 0 is the no-effect control and ±100 the full control effect.

Chain of Cytochrome P450 1A2 (Homo sapiens) (P05177 whole entry, looked up): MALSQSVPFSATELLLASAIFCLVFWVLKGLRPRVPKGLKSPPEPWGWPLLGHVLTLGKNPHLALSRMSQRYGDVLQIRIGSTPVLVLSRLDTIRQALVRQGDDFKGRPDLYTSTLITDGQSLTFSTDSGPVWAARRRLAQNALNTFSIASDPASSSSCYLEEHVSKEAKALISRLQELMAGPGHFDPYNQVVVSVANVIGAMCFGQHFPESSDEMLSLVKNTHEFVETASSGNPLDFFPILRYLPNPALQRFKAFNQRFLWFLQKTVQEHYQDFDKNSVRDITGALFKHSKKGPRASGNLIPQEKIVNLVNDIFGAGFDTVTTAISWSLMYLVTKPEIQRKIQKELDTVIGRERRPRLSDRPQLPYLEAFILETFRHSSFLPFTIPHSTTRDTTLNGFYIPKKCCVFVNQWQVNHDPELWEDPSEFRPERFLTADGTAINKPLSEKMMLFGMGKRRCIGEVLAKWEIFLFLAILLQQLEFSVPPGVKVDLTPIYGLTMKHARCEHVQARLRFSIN
Chain of Cytochrome P450 2D6 (Homo sapiens) (P10635 whole entry, looked up): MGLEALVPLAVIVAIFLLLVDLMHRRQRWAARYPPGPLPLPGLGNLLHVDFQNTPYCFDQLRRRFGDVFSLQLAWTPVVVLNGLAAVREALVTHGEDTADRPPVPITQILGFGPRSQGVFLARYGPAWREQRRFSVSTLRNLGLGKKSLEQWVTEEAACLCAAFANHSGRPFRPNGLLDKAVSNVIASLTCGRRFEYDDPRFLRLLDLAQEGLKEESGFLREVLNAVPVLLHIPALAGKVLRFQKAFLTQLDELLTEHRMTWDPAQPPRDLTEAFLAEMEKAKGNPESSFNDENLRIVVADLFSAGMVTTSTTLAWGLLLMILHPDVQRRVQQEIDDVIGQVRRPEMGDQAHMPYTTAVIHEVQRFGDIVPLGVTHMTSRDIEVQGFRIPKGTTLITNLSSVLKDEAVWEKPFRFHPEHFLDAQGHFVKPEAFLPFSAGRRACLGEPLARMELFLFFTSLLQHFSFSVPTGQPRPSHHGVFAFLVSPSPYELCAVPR
Chain of Voltage-gated inwardly rectifying potassium channel KCNH2 (Homo sapiens) (Q12809 whole entry, looked up): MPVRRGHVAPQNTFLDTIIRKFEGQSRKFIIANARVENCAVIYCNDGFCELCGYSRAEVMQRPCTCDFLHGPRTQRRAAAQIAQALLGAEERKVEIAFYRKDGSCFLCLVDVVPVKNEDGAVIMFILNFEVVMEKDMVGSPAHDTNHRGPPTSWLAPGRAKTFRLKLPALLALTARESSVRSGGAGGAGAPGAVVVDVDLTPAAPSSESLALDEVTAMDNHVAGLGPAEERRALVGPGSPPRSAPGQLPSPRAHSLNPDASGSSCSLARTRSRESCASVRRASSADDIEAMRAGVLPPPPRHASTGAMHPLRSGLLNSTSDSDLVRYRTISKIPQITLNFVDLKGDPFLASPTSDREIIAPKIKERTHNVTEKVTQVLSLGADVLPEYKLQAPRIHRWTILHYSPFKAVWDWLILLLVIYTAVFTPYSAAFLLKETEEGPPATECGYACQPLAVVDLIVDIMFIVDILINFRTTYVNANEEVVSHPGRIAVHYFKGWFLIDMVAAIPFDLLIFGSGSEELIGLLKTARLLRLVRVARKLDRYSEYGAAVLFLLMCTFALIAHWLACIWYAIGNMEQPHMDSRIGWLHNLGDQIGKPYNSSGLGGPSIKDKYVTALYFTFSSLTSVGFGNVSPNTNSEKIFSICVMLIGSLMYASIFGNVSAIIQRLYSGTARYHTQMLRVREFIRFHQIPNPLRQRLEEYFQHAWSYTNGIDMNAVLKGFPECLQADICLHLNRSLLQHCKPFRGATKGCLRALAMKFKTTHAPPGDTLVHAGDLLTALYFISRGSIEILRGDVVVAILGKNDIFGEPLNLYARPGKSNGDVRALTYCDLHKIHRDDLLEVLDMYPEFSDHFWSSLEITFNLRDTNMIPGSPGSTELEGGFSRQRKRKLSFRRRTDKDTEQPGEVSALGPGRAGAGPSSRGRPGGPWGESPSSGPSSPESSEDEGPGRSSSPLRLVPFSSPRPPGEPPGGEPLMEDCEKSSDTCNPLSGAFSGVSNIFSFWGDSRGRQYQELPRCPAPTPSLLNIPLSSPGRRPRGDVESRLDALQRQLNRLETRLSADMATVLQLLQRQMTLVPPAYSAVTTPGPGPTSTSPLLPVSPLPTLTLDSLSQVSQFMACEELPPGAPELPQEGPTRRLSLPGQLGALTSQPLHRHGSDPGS
Chain of Nuclear receptor subfamily 1 group I member 2 (Homo sapiens) (O75469 whole entry, looked up): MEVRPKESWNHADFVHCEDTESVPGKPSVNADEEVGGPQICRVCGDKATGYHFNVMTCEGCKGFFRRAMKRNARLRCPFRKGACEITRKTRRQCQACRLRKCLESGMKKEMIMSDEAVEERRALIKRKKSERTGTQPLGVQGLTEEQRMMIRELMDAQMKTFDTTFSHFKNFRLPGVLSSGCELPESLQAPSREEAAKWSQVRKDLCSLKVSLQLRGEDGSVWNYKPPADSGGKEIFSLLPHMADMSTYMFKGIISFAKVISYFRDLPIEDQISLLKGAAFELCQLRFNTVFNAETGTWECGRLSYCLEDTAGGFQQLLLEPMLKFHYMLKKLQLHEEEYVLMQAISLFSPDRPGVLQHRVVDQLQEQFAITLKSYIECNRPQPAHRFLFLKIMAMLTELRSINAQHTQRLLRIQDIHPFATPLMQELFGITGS
Chain of Cytochrome P450 2C9 (Homo sapiens) (P11712 whole entry, looked up): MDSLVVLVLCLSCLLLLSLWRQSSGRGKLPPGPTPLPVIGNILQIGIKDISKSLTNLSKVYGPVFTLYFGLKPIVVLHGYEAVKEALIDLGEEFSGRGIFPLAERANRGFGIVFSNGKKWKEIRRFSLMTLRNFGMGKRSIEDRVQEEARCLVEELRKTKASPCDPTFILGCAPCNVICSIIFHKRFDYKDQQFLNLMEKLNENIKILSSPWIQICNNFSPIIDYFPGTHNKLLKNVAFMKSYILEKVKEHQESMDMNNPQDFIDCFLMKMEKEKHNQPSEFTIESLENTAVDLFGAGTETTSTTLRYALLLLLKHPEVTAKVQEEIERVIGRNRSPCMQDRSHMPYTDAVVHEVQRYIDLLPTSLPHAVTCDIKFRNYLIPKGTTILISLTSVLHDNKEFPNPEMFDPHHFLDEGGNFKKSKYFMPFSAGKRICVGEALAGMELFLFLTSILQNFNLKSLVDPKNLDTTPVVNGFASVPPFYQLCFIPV
Chain of Acetylcholinesterase (Homo sapiens) (P22303 whole entry, looked up): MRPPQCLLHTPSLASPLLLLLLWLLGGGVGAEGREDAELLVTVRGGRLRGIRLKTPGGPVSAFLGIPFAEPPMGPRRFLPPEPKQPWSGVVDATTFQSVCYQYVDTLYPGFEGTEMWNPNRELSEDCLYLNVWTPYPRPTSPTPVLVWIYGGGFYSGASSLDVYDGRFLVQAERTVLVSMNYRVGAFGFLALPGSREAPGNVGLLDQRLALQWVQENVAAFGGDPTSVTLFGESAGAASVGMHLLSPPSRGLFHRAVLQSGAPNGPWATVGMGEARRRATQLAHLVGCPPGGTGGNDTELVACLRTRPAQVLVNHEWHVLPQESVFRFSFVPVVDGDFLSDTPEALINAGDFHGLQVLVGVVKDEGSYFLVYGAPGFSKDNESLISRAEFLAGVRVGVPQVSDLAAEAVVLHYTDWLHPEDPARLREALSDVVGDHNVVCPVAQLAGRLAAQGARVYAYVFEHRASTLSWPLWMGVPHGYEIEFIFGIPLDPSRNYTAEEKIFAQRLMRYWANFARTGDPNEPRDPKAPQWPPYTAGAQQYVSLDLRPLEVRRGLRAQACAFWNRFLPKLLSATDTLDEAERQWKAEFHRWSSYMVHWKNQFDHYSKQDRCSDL
Chain of Cytochrome P450 2C19 (Homo sapiens) (P33261 whole entry, looked up): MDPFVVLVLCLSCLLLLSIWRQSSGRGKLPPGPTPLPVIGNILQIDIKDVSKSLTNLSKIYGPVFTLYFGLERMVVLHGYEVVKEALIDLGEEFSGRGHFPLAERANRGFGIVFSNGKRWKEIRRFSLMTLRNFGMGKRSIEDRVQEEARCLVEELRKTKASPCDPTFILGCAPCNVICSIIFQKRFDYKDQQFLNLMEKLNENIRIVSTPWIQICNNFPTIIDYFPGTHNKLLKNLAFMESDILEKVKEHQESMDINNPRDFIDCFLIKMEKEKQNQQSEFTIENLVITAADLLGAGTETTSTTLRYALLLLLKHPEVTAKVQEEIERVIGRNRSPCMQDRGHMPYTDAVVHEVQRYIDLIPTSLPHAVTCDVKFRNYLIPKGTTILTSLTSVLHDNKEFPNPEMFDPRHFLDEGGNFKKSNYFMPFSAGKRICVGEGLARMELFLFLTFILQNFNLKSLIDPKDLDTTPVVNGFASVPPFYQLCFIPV

Regarding `CC[C@H](O)C(C[C@H](C)N(C)C)(c1ccccc1)c1ccccc1`, the compound was called inactive in assay [1] and in assay [3]. Further, the Potency entry in assay [2], in assay [4], in assay [5], in assay [6], in assay [7] and in assay [8] was “inactive” throughout. Further, the Potency result in assay [10], in [11] and in assay [12] was “inactive” in each case. Also, the Potency in assay [9] is 1.44 µM (active).
With `COC[C@@H](NC(C)=O)C(=O)NCc1ccccc1`, the Potency entry in assay [13], in assay [2], in assay [4], in assay [5], in assay [6] and in assay [7] was “inactive” in each case. Besides, the Potency entry in assay [14], in assay [8], in assay [9], in assay [10], in [11] and in assay [15] was “inactive” in each case. Moreover, the compound was classed as inactive in assay [1] and in assay [3].
For the compound `Brc1c(Br)c(Br)c(Br)c(Br)c1Br`, the figures for the activity change, negative = cytotoxicity in assay [13], in assay [2] and in assay [4] were 1.06% [at 8.39 µM], 1.28% [at 8.39 µM] and 7.69% [at 8.39 µM], respectively. In assay [1], the caspase activation is 0.467% [at 8.39 µM]. The caspase-3/7 activation in assay [3] was -0.0086% [at 8.39 µM]. The activation in assay [5] is 1.3% [at 8.39 µM]. In addition, the activity, negative = inhibition in [6] was -5.69% [at 10.5 µM]. Besides, the activity change, negative = inhibition is -2.31% [at 10.5 µM] in assay [7]; -32.6% [at 10.5 µM] in assay [14]; -0.832% [at 10.5 µM] in assay [8]; -1.47% [at 10.5 µM] in assay [9]; -0.615% [at 10.5 µM] in [10]; 0.0091% [at 10.5 µM] in assay [11]. Further, the activity change, negative = inhibition in assay [15] is 2.63% [at 10.5 µM].
In the case of `ClCOCCl`, the Potency result in assay [13], in assay [2], in assay [4], in [6], in assay [7] and in [14] was “inactive” each time. Moreover, the Potency result in assay [8], in assay [9], in assay [10], in [11], in assay [16] and in assay [15] was “inactive” in each case. The result in assay [1] and in [3] was inactive.
`C#CC(C)(C)O`: the Potency result in [13], in assay [2], in [4], in [6], in assay [7] and in [14] was “inactive” throughout. In addition, the Potency result in assay [8], in [9], in assay [10], in [11], in assay [16] and in [15] was “inactive” each time. The compound was called inactive in assay [3].
In the case of `CC(=O)OCC1=C(C(=O)O)N2C(=O)[C@@H](N)[C@H]2SC1`, the values for the activity change, negative = cytotoxicity in [13], in assay [2] and in [4] were 0.727% [at 19 µM], 0.401% [at 19 µM] and -1.33% [at 19 µM], respectively. For the same compound, the caspase activation in assay [1] is 0.281% [at 19 µM]. In addition, the caspase-3/7 activation in [3] is 0.439% [at 19 µM]. Further, in assay [5], the activation is -3.67% [at 19 µM]. Moreover, the max activation in assay [17] was 4.87%. Further, the Potency entry in assay [18] is “inactive”. In addition, the activity, negative = inhibition in assay [6] was 1.78% [at 23.6 µM]. Also, the activity change, negative = inhibition in assay [7] is -2.73% [at 23.6 µM]; in assay [14] it was -12.7% [at 23.8 µM]; in [8], -11.4% [at 23.6 µM]; in [16] it was 0.177% [at 15.8 µM]; in [15] it was -8.01% [at 23.6 µM]. In addition, the results for the Potency in [10] and in assay [12] were 15.1 µM (active) and 12 µM (active), respectively.
Turning to `CCOC(=O)CCl`, the Potency result in assay [13], in assay [2], in assay [4], in assay [6], in assay [7] and in assay [14] was “inactive” throughout. The Potency entry in [8], in [9], in [10], in assay [11], in assay [12] and in [16] was “inactive” in each case. Moreover, the Potency result in assay [15] is “inactive”. The outcome in [1] and in assay [3] was inactive.
